# Reference: PubChem BioAssay (EPA / NIEHS)
# A structure can be active in one record and inactive in another. Activity calls are given as the source filed them. How the source made its calls: active means hit-call score of the fitted dose curve at least 0.9, where 1 is the maximum; inactive means score below 0.9.
# Experiment: CCTE_Shafer_MEA_dev_mutual_information_norm: CCTE's Neural Network Formation Assay for Mutual Information Normalization, Shafer Lab (AID 2284091);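 on AC50: mutual information between electrodes summarised as area under curve across four recording days; potency is for a decrease in mutual information relative to DMSO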
# Outline: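 Developing rat cortical networks on 16-electrode MEA wells are treated throughout formation (DIV 0–12). Shared electrode information is recorded four times, converted to area-under-curve, and fitted for decreases against DMSO vehicle.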
Compound,AC50,outcome
C[n+]1ccc(-c2cc[n+](C)cc2)cc1,2290 nM (active),
C/C(=C/C=C/[C@@H](C)C(=O)O)[C@H]1CN[C@H](C(=O)O)[C@H]1CC(=O)O,50.7 nM (active),inactive
CP(=O)(O)CCC(N)C(=O)O (configuration not stated),,inactive
NCCc1cc(O)c(O)cc1O,3200 nM (active),
CCOP(=S)(OCC)SCS(=O)C(C)(C)C (configuration not stated),,inactive
C[n+]1ccc(-c2ccccc2)cc1,,inactive
O=C(O)CNCP(=O)(O)O,,inactive
C#CCN(C)[C@H](C)Cc1ccccc1,,inactive
Cn1nc(C(F)(F)F)c(CS(=O)(=O)C2=NOC(C)(C)C2)c1OC(F)F,,inactive
CCCCC(CC)COC(=O)c1cc(Br)c(Br)c(Br)c1Br (configuration not stated),,inactive
CC1(C)C(C=C(Cl)c2ccc(Cl)cc2)C1C(=O)OC(C#N)c1ccc(F)c(Oc2ccccc2)c1 (configuration not stated),5420 nM (active),
CCOP(=O)(Oc1cnc(C(C)(C)C)nc1)OC(C)C (configuration not stated),,inactive
CC1(C)[C@H](C=C(Cl)Cl)[C@H]1C(=O)OCc1c(F)c(F)cc(F)c1F,13400 nM (active),
CC(=O)[O-].CC(=O)[O-].O.O.O.[Pb+2],,inactive
CC1(C)C(C=C(Cl)Cl)C1C(=O)O[C@H](C#N)c1cccc(Oc2ccccc2)c1 (some centres not stated),2900 nM (active),
CCOP(=O)(OCC)OC(Cl)C(Cl)(Cl)Cl (configuration not stated),797 nM (active),
CCOP(=O)(OCC)SCSC(C)(C)C,,inactive
CC1(C)[C@@H](C=C(Cl)Cl)[C@@H]1C(=O)O[C@@H](C#N)c1ccc(F)c(Oc2ccccc2)c1,2390 nM (active),
COP(=O)(OC)SCN1C(=O)c2ccccc2C1=O,,inactive
CP(=O)(O)CC[C@H](N)C(=O)O,,inactive
CC(=O)[O-].[Tl+],,inactive
